# Screens from PubChem BioAssay.
# HP1b chromo inh – HTS for Inhibitors of HP1-beta Chromodomain Interactions with Methylated Histone Tails; AlphaScreen HP1-beta / biotin-H3K9me3 peptide binding; Potency, µM (series often up to 114 µM), for inactives: at the top dose activity change, negative = inhibition, actives largely listed as inhibitors; hit rate 0.56% among 390,000; AID 540317, 2011; further: nearly all actives have a fitted effect of over 70% in size
#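 HP1-beta protein (50 nM final) preincubated 30 min at room temperature with biotinylated H3(1-18)K9me3 peptide (50 nM) in PBS pH 7.4, 0.01% Tween-20, then compound added for 30 min. AlphaScreen streptavidin donor/nickel chelate acceptor beads (10 ug/mL final), 30 min dark, luminescence read.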
# G9a block – qHTS Assay for Inhibitors of Histone Lysine Methyltransferase G9a; hit rate 8.8% among 350,000; G9a H3K9 monomethylation, AlphaScreen, 2 h; AID 504332, 2011; Potency, µM (doses to about 102 µM), for the others: top-dose activity, negative = inhibition, usual class: inhibitors; further: on the % scale 0 is the no-effect control and ±100 the full control effect; nearly all actives have a fitted effect of over 75% in size
#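 Methyltransferase reactions run at room temperature for 2 h (20 nM enzyme, 500 nM biotin-H3K9 peptide, 20 uM SAM) after a 15 min compound preincubation; product detected by AlphaScreen beads and anti-H3K9me1 antibody.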
# Sfp PPTase inh – qHTS Assay for Inhibitors of Bacillus subtilis Sfp phosphopantetheinyl transferase (PPTase); Biochemical Sfp PPTase activity, qHTS; Potency, µM, without a hit: largest response in the series, negative = inhibition, most hits filed as inhibitors; hit rate 3.5% among 310,000;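 further: the enzyme is Sfp with the accession as filed and its product quenches rhodamine fluorescence; 0% = enzyme reaction without inhibitor and -100% = no enzyme wells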
#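 Compounds were incubated with enzyme (final 15 nM) for 15 min at room temperature before substrate addition started the reaction. Fluorescence at 525 nm excitation, 598 nm emission was recorded immediately and after 30 minutes.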
# BAZ2B block – qHTS Assay for Inhibitors of BAZ2B; AID 504333, 2011; Potency, µM (series often up to 114 µM), for the others: top-dose activity change, negative = inhibition, actives largely listed as inhibitors; Bromodomain adjacent to zinc finger domain protein 2B (Homo sapiens), Q9UIF8; AlphaScreen BAZ2B-H3K14Ac peptide displacement; hit rate 4.4% among 360,000; further: on the % scale 0 is the no-effect control and ±100 the full control effect; nearly all actives have a fitted effect of over 60% in size
#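 Protein-peptide AlphaScreen: BAZ2B 50 nM, b-H3K14Ac 50 nM, 1x PBS pH 7.4 + 0.01% Tween-20. Preincubation 30 min RT; cpd 30 min RT (top 110 uM); beads 20 min RT, light-protected.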
# JMJD2A Tudor – qHTS Assay for Inhibitors of JMJD2A-Tudor Domain; AlphaScreen JMJD2A-Tudor / H3K4me3 peptide binding; Potency, µM (top dose mostly 114 µM), for the others: at the top dose activity change, negative = inhibition, most hits filed as inhibitors; hit rate 4.4% among 390,000; further: on the % scale 0 is the no-effect control and ±100 the full control effect; nearly all actives have a fitted effect of over 50% in size
# L3MBTL1 block – qHTS Assay for the Inhibitors of L3MBTL1; Lethal(3)malignant brain tumor-like protein 1 (Homo sapiens), Q9Y468; AlphaScreen L3MBTL1–H3K9me1 peptide binding; Potency, µM (titrated, usually from 57.1 µM), for inactives: at the highest dose activity, negative = inhibition, usual class: inhibitors; hit rate 0.66% among 230,000; further: on the % scale 0 is the no-effect control and ±100 the full control effect; nearly all actives have a fitted effect of over 60% in size
#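 AlphaScreen assay: L3MBTL1 (50 nM final) was preincubated 30 min at room temperature with biotinylated H3(1-15)K9me1 peptide (75 nM final), then 30 min with library compounds; streptavidin donor and nickel chelate acceptor beads (10 ug/mL final) added, 30 min dark.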
# Starred values were filed as active, the others as inactive; ? = inconclusive; . = no result shown; [ ] = dose if it differs, or a comment. In the library only some 12% were active in any assay of this set; here they are far more common. The call rests on the fitted dose curve; in most records, active means well fitted curve in the direction sought with a large enough effect; inconclusive means small, poorly fitted or top-dose-only effect, or another doubt; inactive means no such curve, though single readings can be large; an effect the other way counts as inactive or inconclusive. Potency means the concentration at half of the fitted maximal effect.
SMILES,HP1b chromo inh,G9a block,Sfp PPTase inh,BAZ2B block,JMJD2A Tudor,L3MBTL1 block
CC(=O)Nc1cccc(Nc2nc(-c3ccccc3)nc3ccccc23)c1,34%,8%,7%,1%,0%,.
O=C(Nc1ccc(Cl)cc1)N1CCc2ccccc2C1,45%,?,79µM*,?,18%,-28%
CC1CCN(c2nc(-c3ccccc3O)nc3ccccc23)CC1,67%,5%[59 µM],10%,0%,22%,6%
COc1cc(/C=C2\C(=O)N(c3ccc(NC(C)=O)cc3)N=C2c2ccccc2)ccc1O,?,45µM*,11%,35µM*,40µM*,-3%
Cc1ccccc1NCCNc1ccccc1C,-8%,45µM*,-10%,?,-30%,.
CC(C)(C)OC(=O)N1CCC(c2nnc(SCc3ccccc3)o2)CC1,35%,21%[59 µM],.,7%,7%,.
CC(=O)C1=C(O)C(=O)N(CCc2c[nH]c3ccccc23)C1c1cccc(O)c1 (stereo not drawn),-5%,?,-4%,?,79µM*,.
COc1cccc(CNC(=O)c2c[nH]n3c(=O)c(Cl)c(C)nc23)c1,18%,45µM*,-13%,-3%,-10%,-6%
Nc1ccc(N2CCCCC2)c(S(=O)(=O)Nc2ccccc2Cl)c1,?,14µM*,28µM*,?,?,?
CCC(=O)Nc1sc2c(c1C(N)=O)CCC2,1%,19%[59 µM],9%,8%,-24%,-9%
CCOc1ccccc1N(CC(=O)Nc1ccc(OC)c(Cl)c1)S(=O)(=O)c1ccccc1,18%,-15%[59 µM],.,0%,-13%,.
N#Cc1cccc(-c2nc3cnc(N4CCOCC4)nc3n(C[C@H]3CCCO3)c2=O)c1,.,-1%[0.501 µM],15%,.,.,.
O=C(CSc1nnc(-c2ccco2)c(-c2ccco2)n1)Nc1ccccc1,22µM*,-3%[2.33 µM],8.9µM*,20µM*,50µM*,4µM*
CCn1cc(C(=O)N2CCN(c3ccccc3)CC2)c(=O)c2cc(S(=O)(=O)N3CCCC3)ccc21,-3%,-36%[59 µM],.,.,-25%,.
O=C(CSc1nc2ccccc2[nH]1)N=Nc1c(O)[nH]c2ccccc12,3%,45µM*,-11%,-30%,-28%,-11%
C/C(CCc1ccc2c(c1)OCO2)=N\N=C(/N)SC1CC(=O)N(c2ccc(Cl)cc2)C1=O (stereo not drawn),-2%,-27%[59 µM],56µM*,-2%,?,-4%
COc1ccc(OCCN(C)Cc2c(O)ccc3ccccc23)cc1,-8%,7.1µM*,-8%,-1%,?,.
Cc1c(C(=O)NCCc2ccc(Cl)cc2)cccc1-n1cnc2cccnc21,50%,?,.,-1%,-7%,.
CCCCCCCc1n[nH]c(=S)n1Cc1ccccc1,28%,.,-9%,-3%,?,-5%
Cc1ccc(Nc2nnc(C(C)(C)C)c(=O)n2N)cc1,9%,35%[59 µM],11%,-4%,-16%,15%
O=CNn1cnc2c(oc3nc(-c4ccccc4)cc(-c4ccco4)c32)c1=O,?,50µM*,?,-37%,?,?
Cc1ccc(-c2nc(=S)c3c(n2Cc2ccco2)CC(C)(C)OC3)cc1,25%,-26%[0.0925 µM],56µM*,-33%,-9%[57.1 µM],-7%
